In PubChem BioAssay:
The source made the active and inactive calls.

How the values were obtained:
[1] = compound effects on lung adenocarcinoma cell viability – A549, calcein-AM fluorescence, 48 h, basal, profiling panel (AID 1162); conditions: higher = more signal
[2] = compound effects on differentiated 3T3-L1 adipocyte viability – cell-based, 3T3-L1 adipocytes, calcein-AM fluorescence, 48 h, basal, profiling panel (AID 1163); conditions: 3T3-L1 adipocytes viability, higher = more signal
[3] = compound effects on hepatocellular carcinoma cell viability – HepG2, calcein-AM fluorescence, 48 h, basal, profiling panel (AID 1164); conditions: higher = more signal
[4] = compound effects on multiple myeloma cell viability – MM1S, calcein-AM fluorescence, 48 h, basal, profiling panel (AID 1165); conditions: higher = more signal
[5] = calcein-AM signal in unstimulated myeloma cells – cell-based, calcein-AM fluorescence, 48 h, PK04 Diversity Set, profiling panel (AID 1166); conditions: RPMI8226 myeloma viability, higher = more signal;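 note: cells grown under basal conditions without added stimulus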
[6] = JC-1 mitochondrial signal, unstimulated HepG2 cells – cell-based, JC-1 fluorescence, 24 h, 100 nL compound, profiling panel (AID 1167); conditions: HepG2 mitochondrial potential, higher = more signal
[7] = JC-1 mitochondrial signal, unstimulated adipocytes – cell-based, JC-1 fluorescence, 3T3-L1 adipocytes, 24 h, 100 nL compound, profiling panel (AID 1168); conditions: JC-1 mitochondrial fluorescence, higher = more signal, called active from +8 up or from −8 down
[8] = JC-1 mitochondrial signal, unstimulated myeloma cells – cell-based, JC-1 fluorescence, RPMI8226, 24 h, 100 nL compound, profiling panel (AID 1169); conditions: JC-1 mitochondrial potential fluorescence, higher = more signal
[9] = JC-1 mitochondrial signal, unstimulated MM1S myeloma – cell-based, JC-1 fluorescence, 24 h, 100 nL compound, profiling panel (AID 1170); conditions: MM1S mitochondrial potential, higher = more signal
[10] = resazurin metabolic signal in A549 cells – cell-based, resazurin fluorescence, 24 h, PK04 Diversity Set, profiling panel (AID 1171); conditions: A549 viability, higher = more signal, called active from +8 up or from −8 down
Note: test concentration not given here.

SMILES | z-score [1] | z-score [2] | z-score [3] | z-score [4] | z-score [5] | z-score [6] | z-score [7] | z-score [8] | z-score [9] | z-score [10]
CCCCCCc1nc(-c2ccc(OC)nc2)cc2c1[Si](C(C)C)(C(C)C)O[C@H]2c1ccccc1 | -0.33 | -0.261 | -1.1 | -0.26 | -1.12 | -1.14 | -1.3 (inactive) | -0.198 | -0.281 | 0.98 (inactive)
C=CCOC(=O)[C@H]1[C@@H]2C(=O)O[C@@H](c3ccccc3)[C@@H](c3ccccc3)N2[C@@H](c2ccc(OCCOC(=O)[C@H]3C[C@H]4C(=O)N[C@@H](CCCCNC(C)=O)C(=O)N4[C@H]3c3cccc(OCCO)c3)cc2)[C@]12C(=O)Nc1ccccc12 | -0.112 | 0.457 | -0.696 | -0.297 | 0.728 | -0.235 | 1.91 (inactive) | -0.0898 | -0.67 | 0.319 (inactive)
CCCC[C@@H]1C[C@H]1[C@@H](NC(=O)c1cccs1)c1ccc(-c2ccccc2)cc1 | -0.997 | -0.537 | -0.0352 | -0.802 | -0.38 | 0.565 | -1.56 (inactive) | -0.233 | -0.815 | 1.71 (inactive)
O=C1NC(=O)C2C1C=CC(C(O)c1cc(C(F)(F)F)cc(C(F)(F)F)c1)N2Nc1ccccn1 (stereo not given) | -1.02 | -0.485 | -0.165 | 0.34 | -0.559 | -0.326 | -0.169 (inactive) | 0.372 | -0.204 | -0.568 (inactive)
CCCc1cc2c(n1Cc1cc(F)cc(F)c1)C(C)C1CN(C(=O)c3ccccc3)C(C)(C(=O)OC)C21 (stereo not given) | -0.679 | 0.149 | -0.237 | -1.7 | -4.39 | 2.5 | -1.98 (inactive) | -0.904 | -1.79 | -0.675 (inactive)
Oc1ccc2cc[n+](Cc3sc4ccccc4c3Cl)cc2c1 | -0.66 | 0.552 | -0.934 | 0.241 | -1.86 | -1.4 | -0.0649 (inactive) | 0.376 | 1.78 | -0.655 (inactive)
COC(=O)[C@]1(CCC(=O)OC(C)(C)C)N=C(c2ccc(OCCCO)cc2)O[C@@H]1c1ccccc1CN=[N+]=[N-] | -2.13 | -0.354 | -3.03 | -3.55 | -3.95 | -1.93 | -0.718 (inactive) | -1.16 | -2.7 | -2.22 (inactive)
[N-]=[N+]=Nc1ccccc1[C@H]1OC(c2ccc(OCCCO)cc2)=N[C@@]1(CCS(=O)(=O)c1ccccc1)C(=O)NCC(O)CO (stereo not given in full) | -0.0714 | 0.638 | 0.0911 | -0.826 | 0.395 | -1.16 | -0.22 (inactive) | 0.311 | -0.0714 | 0.859 (inactive)
[N-]=[N+]=NCc1ccccc1C[C@]1(C(=O)N2CCCCC2)N=C(c2ccc(OCCCO)cc2)O[C@H]1c1ccccc1N=[N+]=[N-] | -1.27 | 1.03 | -0.454 | -2.18 | -3.48 | 0.345 | -0.187 (inactive) | -1.16 | -1.07 | -0.6 (inactive)
COC(=O)[C@@]1(Cc2ccc(OC)cc2)[C@@H]2C(=CC(=O)[C@H]2CC(=O)C(=O)N2CCCC2)CN1C(=O)c1ccccc1 | -0.0504 | -0.386 | -0.167 | -0.565 | -1.17 | 0.718 | -0.407 (inactive) | -0.356 | -1.69 | 0.408 (inactive)
COCCOC(=O)N1C(=O)[C@@]2(c3cc(C#CCC(C(=O)OC)C(=O)OC)ccc31)[C@H](c1ccccc1OCCO)N1[C@H](c3ccccc3)[C@H](c3ccccc3)OC(=O)[C@H]1[C@@H]2C(=O)NC[C@H](O)c1ccccc1 | -0.0256 | 0.821 | 0.015 | -3.44 | -3.9 | -0.187 | 2.16 (inactive) | -0.776 | -1.81 | -0.55 (inactive)
O=C1c2ccccc2[C@](Cc2ccccc2I)(C(=O)NCCN2CCOCC2)[C@H](c2ccc(CO)cc2)N1Cc1ccccc1Cl | 0.537 | 0.261 | 0.63 | -1.66 | -1.88 | 1.77 | -0.585 (inactive) | -0.273 | 0.918 | 0.928 (inactive)
CC(C)C(O)C1C=CC2C(=O)NC(=O)C2N1Nc1ccc(Cl)cc1Cl (stereo not given) | -1.06 | -0.699 | -0.401 | -0.687 | -0.644 | -2.25 | -1.12 (inactive) | -0.161 | -0.143 | -0.883 (inactive)
Cc1ccccc1C(O)C1C=CC2C(=O)N(c3ccccc3)C(=O)C2N1Nc1ccc(C(C)C)cc1 (stereo not given) | -0.0475 | -0.127 | -0.169 | -0.136 | -0.727 | -2.15 | -1.8 (inactive) | -0.754 | -0.0109 | -1.41 (inactive)
COC(=O)[C@@]1(Cc2ccc(OC)cc2)[C@H]2c3cc(C(=O)N(C)C)n(Cc4ccc(S(C)(=O)=O)cc4)c3C[C@H]2CN1C(=O)c1ccccc1 | 2.88 | 0.449 | 1.13 | 0.636 | 1.51 | 3.14 | -0.572 (inactive) | 0.484 | -1.11 | 0.0073 (inactive)
C=CCOC(=O)[C@H]1[C@@H]2C(=O)O[C@@H](c3ccccc3)[C@@H](c3ccccc3)N2[C@@H](c2ccc(OCCOC(=O)[C@H]3C[C@H]4C(=O)N[C@@H](CCCC[N+](C)(C)C)C(=O)N4[C@H]3c3ccc(O)cc3)cc2)[C@]12C(=O)Nc1ccc(I)cc12 | 0.191 | -0.113 | 0.837 | -0.233 | -0.661 | 0.239 | -0.672 (inactive) | 0.0674 | 0.17 | -0.0807 (inactive)
CC(C)NC(=O)[C@@]1(c2ccc([N+](=O)[O-])cc2)CC(=O)N(C2CCCCC2)[C@@H]1c1ccc(CO)cc1I | 1.92 | 1 | 0.243 | -2.24 | -2.58 | 1.29 | 0.484 (inactive) | -0.169 | 0.521 | 0.465 (inactive)
[N-]=[N+]=Nc1ccccc1[C@H]1OC(c2ccc(OCCCO)cc2)=N[C@@]1(CCS(=O)(=O)c1ccccc1)C(N)=O | 0.0833 | 0.733 | 0.0844 | -0.57 | 0.0418 | -0.93 | -0.235 (inactive) | -1.07 | 0.296 | 0.985 (inactive)
C=CCOC(=O)[C@@H]1[C@H]2C(=O)O[C@H](c3ccccc3)[C@H](c3ccccc3)N2[C@H](c2ccc(OCCOC(=O)[C@H]3C[C@H]4C(=O)N5CCC[C@H]5C(=O)N4[C@H]3c3ccc(O)cc3)cc2)[C@@]12C(=O)Nc1ccc(I)cc12 | 0.0077 | 0.205 | -1.02 | -1.75 | -1.31 | -1.7 | 1.24 (inactive) | -0.81 | -1.27 | -0.685 (inactive)
NC(=O)NCC#Cc1ccc2c(c1)[C@]1(C(=O)N2)[C@H](c2ccc(O)cc2)N2[C@H](c3ccccc3)[C@H](c3ccccc3)OC(=O)[C@H]2[C@@H]1C(=O)O | 0.517 | 0.145 | 0.829 | 0.343 | -1.12 | -1.2 | -1.47 (inactive) | 0.183 | -0.713 | -0.397 (inactive)
CC(C)N1C(=O)c2ccccc2[C@](C)(C(=O)NCCN2CCOCC2)[C@@H]1c1ccc(CO)cc1 | -0.291 | -0.748 | 0.458 | -1.69 | 0.0409 | 0.916 | -0.537 (inactive) | 1 | -0.0545 | 0.0569 (inactive)
CC(C)NC(=O)[C@@]1(C)c2ccccc2C(=O)N(Cc2cc(C(F)(F)F)cc(C(F)(F)F)c2)[C@H]1c1ccc(CO)cc1 | 1.25 | -0.562 | 0.481 | -0.137 | -0.825 | 0.718 | 0.468 (inactive) | -0.382 | -0.527 | -0.558 (inactive)
CC(C)(C)OC(=O)CC[C@]1(C(=O)N2CCOCC2)N=C(c2ccc(OCCCO)cc2)O[C@H]1c1ccccc1N=[N+]=[N-] | 0.901 | 0.232 | 0.556 | -0.474 | -0.337 | 1.27 | 3.46 (inactive) | -0.252 | 0.103 | 1.03 (inactive)
C=CCNC(=O)[C@@H]1[C@H]2C(=O)O[C@H](c3ccccc3)[C@H](c3ccccc3)N2[C@H](c2ccc(OCCO)cc2)[C@@]12C(=O)Nc1ccc(C#CCC(C(=O)OC)C(=O)OC)cc12 | -0.305 | 1.09 | 0.22 | -3.45 | -4.16 | 0.644 | 1.39 (inactive) | -0.907 | -1.63 | 1.39 (inactive)
CN(C)C(=O)[C@@]1(CCS(=O)(=O)c2ccccc2)COC(c2ccc(OCCCO)cc2)=N1 | -0.245 | -0.0285 | -1.28 | -2.08 | -2.36 | -1.09 | -0.0809 (inactive) | -0.476 | -1.49 | -2.54 (inactive)
O=C1C[C@]2(c3ccc([N+](=O)[O-])cc3)C(=O)N(CC(F)(F)F)c3cc(CO)ccc3[C@H]2N1C1CCCCC1 | 1.81 | -0.677 | 0.203 | 0.0687 | 1 | 0.38 | 0.986 (inactive) | 0.247 | 1.9 | -0.745 (inactive)
CC1(C)C2C=C(C(O)C3C=CC4C(=O)NC(=O)C4N3Nc3ccc(Cl)cc3Cl)C[C@@H]1C2 (stereo not given in full) | -2.48 | -0.88 | -1.8 | -3.73 | -4.1 | -4.27 | -0.803 (inactive) | -1.14 | -1.04 | -1.85 (inactive)
COC(=O)c1c(CC[C@@H](CO)NC(=O)NCCn2cc(C3(O)CCCC3)nn2)oc(C(C)=O)c1C(=O)OC | -0.298 | 0.154 | 0.122 | 0.454 | 0.206 | -0.0184 | -0.543 (inactive) | 0.586 | -0.152 | -0.957 (inactive)
